Source: PubChem BioAssay (National Center for Advancing Translational Sciences (NCATS))
Pf growth 48h – P. falciparum growth inhibition at 48 hours (one generation); P. falciparum luciferase growth in erythrocytes, 48 h; Potency, µM (titrated, usually from 28.7 µM), for inactives: top-dose activity change, negative = inhibition, most hits filed as inhibitors; actives 5.9% (n = 310,000); AID 504832; further: potency means the concentration at half of the fitted maximal effect; on the % scale 0 is the no-effect control and ±100 the full control effect
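Erythrocytes infected with P. falciparum carrying an integrated firefly luciferase reporter (2% hematocrit, 0.1% parasitemia final) were exposed to compounds in RPMI 1640 with 0.5% Albumax at 37 C, 5% CO2. Growth inhibition was scored as reduced luminescence.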
Shiga toxin inh – blocks Shiga toxin action in Vero cells; actives 9.2% (n = 290,000); inhibition, % at 38.7 µM; Vero cells, Shiga toxin protein synthesis inhibition reporter; AID 2315; in the data active means inhibition mostly above about 28%, no sharp cut-off; inactive means mostly below about 43%; further: 0% is about no effect
Cycloheximide cs – affects cycloheximide protein synthesis inhibition readout, counter-screen | cell reporter, cycloheximide protein synthesis inhibition counterscreen | actives 12% (n = 300,000) | AID 2314 | max response, %; in the data active means max response mostly above about 13%, no sharp cut-off; inactive means mostly below about 14%; further: read at 38.3 µM for the half of the compounds with a filed dose; 0% is about no effect
NS1 inh – blocks influenza NS1 protein function. Potency, µM (series often up to 46.1 µM), for the others: at the highest dose activity, positive = more growth. actives 0.4% (n = 270,000); calls by dose curve; further: potency means the concentration at half of the fitted maximal effect; actives are rising curves; nearly all actives have a fitted effect of over 50% in size
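S. cerevisiae expressing influenza A NS1, grown in glucose, washed, then diluted 1:100 into pH 6.0 -URA galactose medium with 23 nl compound. Growth recovery read as OD600; NS1-free strain serves as control.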
Sm TGR block – inhibitors of Schistosoma mansoni thioredoxin glutathione reductase. Q962Y6. purified TGR, DTNB reduction, TNB absorbance 405 nm. Potency, µM (series often up to 114 µM), for the others: at the top dose activity change, negative = inhibition, usual class: inhibitors. actives 3% (n = 360,000); further: potency means the concentration at half of the fitted maximal effect; on the % scale 0 is the no-effect control and ±100 the full control effect; nearly all actives have a fitted effect of over 60% in size
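Kinetic colorimetric format: TGR-catalysed, NADPH-driven DTNB reduction monitored via TNB absorbance. Enzyme dispensed at 20 nM; compound exposure 15 min at room temperature before reaction start.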
Pf growth 96h – P. falciparum growth inhibition at 96 hour, primary screen for plastid delayed-death inhibitors; actives 6.9% (n = 320,000); P. falciparum luciferase reporter growth, 96 h; AID 504834; Potency, µM (top dose mostly 28.7 µM), for the others: top-dose activity change, negative = inhibition, actives largely listed as inhibitors; further: potency means the concentration at half of the fitted maximal effect; on the % scale 0 is the no-effect control and ±100 the full control effect
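Compounds incubated with erythrocytes infected by luciferase-expressing P. falciparum (2% hematocrit, 0.05% parasitemia final) for 96 hours, 37 C in 5% CO2. Growth inhibition scored as decreased luciferase luminescence.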
Numbers without * were called inactive; ? = inconclusive; . = not tested or not shown. Only some compounds are listed: those with a hit (about 21% of all), similar ones and a draw of the others. Unless noted, the call rests on the fitted dose curve; in most records, active means well fitted curve in the direction sought with a large enough effect; inconclusive means small, poorly fitted or top-dose-only effect, or another doubt; inactive means no such curve, though single readings can be large; an effect the other way counts as inactive or inconclusive.

SMILES	Pf growth 48h	Shiga toxin inh	Cycloheximide cs	NS1 inh	Sm TGR block	Pf growth 96h
O=C(O)[C@@H]1[C@@H](C(=O)O)[C@@]23CCCC2=C2CC[C@@]3(C(=O)O)[C@@]3(C(=O)O)C[C@@]213	.	.	.	-5.8%	.	.
O=C(NC(=S)N1CCN(c2ccc(O)cc2)CC1)c1cccs1	7.6%	83.9*	23.6*	1.1%	0.2%	?
CC1(C)Cc2c(sc(NC(=O)C(C)(C)C)c2C#N)C(C)(C)N1	?	16.6	-1.7	3.2%	3.4%	3.29µM*
Cc1ccc(C)c(NC(=O)Cn2ccn(-c3ccc4c(c3)OCO4)c(=O)c2=O)c1	31.5%	.	.	.	7.0%	6.5%
CCc1ccc(S(=O)(=O)c2cn(C)c3cc(N4CCOCC4)c(F)cc3c2=O)cc1	.	.	.	.	-0.8%	.
C/C(N)=C(/C#N)C(=O)CSc1nnc(-c2ccccc2Br)o1	227.3%	126.3*	54.2*	4.3%	4.2%	.
O=C1c2cccc3cccc(c23)C(=O)N1CC1CCN(CC(O)COCc2ccc3c(c2)OCO3)CC1 (centres undefined)	9.28µM*	-4.4	-2.7	-2.8%	-3.6%	?
Cc1cc(N2CCN(C(=O)c3cccs3)CC2)c(F)cc1[N+](=O)[O-]	-32.9%	8.6	-1.2	-9.7%	-13.0%	18.1%
CCOc1ccc(-c2nnc(SCC(=O)NCc3ccc(C)cc3)nc2-c2ccc(OCC)cc2)cc1	.	.	.	.	13.2%	.
O=C(NNS(=O)(=O)c1ccccc1)Nc1ccc(F)cc1	21.1%	-6.9	-2.5	-1.1%	1.8%	-2.6%
O=C(C1CCCN(S(=O)(=O)Cc2ccccc2)C1)N1CCC(Cc2ccccc2)CC1 (centres undefined)	.	-12.1	-6.1	-45.7%	-17.5%	?
Cc1ccc(SCc2nc(-c3ccccc3)no2)cc1	18.4%	11.9	27.7*	-0.3%	7.2%	2.2%
O=C1NCC(COCc2ccco2)O1 (centres undefined)	8.3%	-17.6	-1.9	?	44.7µM*	?
CCc1cccc(C)c1NC(=O)CCn1nc(C)c2c(C)n(-c3ccccc3)nc2c1=O	.	.	.	.	1.5%	.
COc1ccc(C(CCN2CCCC(C)C2)c2c(OC)cc(OC)c3c2OC(=O)CC3c2cc(OC)c(OC)c(OC)c2)cc1 (centres undefined)	11.7µM*	5.6	-1.3	2.5%	-12.0%	10.4µM*
COc1ccc(CCNC(=O)c2cc(S(=O)(=O)N3CCCCC3)ccc2Cl)cc1	2.6%	.	.	.	-6.7%	?
COc1ccc(C(NC(=O)CC(C)C)c2c(O)ccc3ccccc23)cc1 (centres undefined)	?	-3.0	-2.7	-2.6%	6.0%	209.2%
C=C(C)COc1ccc2c(C)c(CC(=O)N3C[C@H]4C[C@@H](C3)c3cccc(=O)n3C4)c(=O)oc2c1	?	-2.4	0.6	9.4%	-8.1%	?
COC(=O)c1ccc(CSc2ccc3nnc(-c4ccccn4)n3n2)o1	?	7.6	-2.1	-8.7%	39.8µM*	10.4µM*
COC(=O)c1c(NC(=O)C2COc3ccccc3O2)sc2c1CCN(C(C)=O)C2 (centres undefined)	?	-12.5	6.4	19.2%	4.5%	?
COCc1cc(C)nc(SCC(=O)NCc2ccco2)c1C#N	2.7%	-9.6	1.2	5.4%	3.4%	9.28µM*
CCOc1ccc(N(C)S(=O)(=O)c2c(C(=O)N3CCC(C)CC3)c(C)n(C)c2C)cc1	.	.	.	.	1.6%	.
O=C(NC1CCCc2ccccc21)c1cn2ccccc2n1 (centres undefined)	8.0%	15.3	19.0*	.	0.9%	1.2%
O[C@H]([C@H](O)[C@@H](O)c1nc2ccccc2[nH]1)[C@@H](O)c1nc2ccccc2[nH]1	.	.	.	-7.6%	.	.
Cc1cc2c(Nc3ccc(O)cc3)ncnc2s1	-15.3%	43.1	17.7	32.9%	5.4%	?
CCOCCc1nnc(NC(=O)C(=O)c2cc(C)n(-c3cccc(Cl)c3)c2C)s1	.	.	.	.	3.5%	.
Cc1cccc(C(C)n2nnc3ccccc32)c1O (centres undefined)	14.7µM*	.	.	.	0.3%	10.4µM*
COc1cccc2cc(-c3csc(NC(=O)CCC(=O)NCCCN4CCC(C)CC4)n3)c(=O)oc12	-48.3%	72.9*	28.4*	-3.9%	-15.1%	-8.5%
Brc1ccc(CSc2ccc3nnc(-c4ccccn4)n3n2)cc1	2.62µM*	-12.1	-5.4	.	11.1%	2.94µM*
CSCc1ccc(C(=O)N2CCCC(Nc3ccc4c(c3)OCCO4)C2)o1 (centres undefined)	-18.1%	1.2	-0.3	8.1%	28.2µM*	49.9%
